Source: PubChem BioAssay AID833 (The Scripps Research Institute Molecular Screening Center, 2007)
About 80 (0.5%) of roughly 16,000 compounds were called active. This is one part of a sample in which actives are shown more often than they occur. Unmarked numbers belong to inactive results. Cut-off read from the data, not from the text of the source: active = activation above about 15%; inactive = the rest.

What follows are molecules tested against Galanin receptor type 2 (Rattus norvegicus) (UniProt O08726) (assay: agonists of rat galanin receptor 2 (GALR2) (AID 833)). Conditions: cell-based GALR2 agonist screen; at 10 µM; hits give high values.
Chain of Galanin receptor type 2 (Rattus norvegicus) (O08726 whole entry, looked up): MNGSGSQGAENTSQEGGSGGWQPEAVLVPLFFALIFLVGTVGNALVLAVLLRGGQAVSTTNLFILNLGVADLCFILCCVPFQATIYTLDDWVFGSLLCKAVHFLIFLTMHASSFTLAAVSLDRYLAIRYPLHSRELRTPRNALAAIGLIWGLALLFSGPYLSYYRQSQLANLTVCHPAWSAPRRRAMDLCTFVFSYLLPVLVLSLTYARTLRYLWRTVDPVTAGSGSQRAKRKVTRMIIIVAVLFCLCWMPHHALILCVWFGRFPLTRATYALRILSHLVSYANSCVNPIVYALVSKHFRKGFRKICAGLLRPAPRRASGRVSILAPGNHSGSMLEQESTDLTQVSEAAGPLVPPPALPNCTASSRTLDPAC

Compared with `COc1ccc(S(=O)c2ccccc2C(=O)O)c(C(=O)O)c1` (centres undefined), `O=C(N[C@@H](Cc1ccc(O)cc1)C(=O)O)OCc1ccccc1` is higher in activation: -7.55% for the first, -5.07% for the second.

First: Cc1ccc(NC(=O)c2ccccc2NC(=O)c2ccccc2)cc1
Second: CN(C)c1cccc2c1c(NC(=O)Nc1ccc(OCc3ccccc3)cc1)nn2C
The activation of the first is higher: -2.58% for the first, -3.92% for the second.

First: CCOC(=O)C(=CNc1ccc2n[nH]nc2c1)C(=O)OCC
Second: CCOC(=O)c1cc(Sc2ccccc2N)cc(C(=O)OCC)n1
The activation of the first is higher: -1.04% for the first, -3.83% for the second.

Compared with `CSc1sc(C(=O)Nc2cccc(C(F)(F)F)c2)cc1S(=O)(=O)C(C)C`, `COC(=O)c1ccc(S(=O)(=O)NNC(=O)c2cn3cc(C(F)(F)F)cc(Cl)c3n2)n1C` is lower in activation: -6.93% for the first, -7.71% for the second.

Compared with `Cn1c(SCC(=O)c2ccc(Cl)cc2)nnc1-c1cnccc1C(F)(F)F`, `Fc1cccc(Cl)c1CSc1nccn1-c1cccnc1` is higher in activation: -8.49% for the first, -3.88% for the second.

Going from `O=S(=O)(Cc1nnc(-c2cc(Cl)cc(Cl)c2)o1)c1ccc(Cl)cc1` to `CCOC(=O)Cc1nnc(-c2ccc(Cl)cc2)o1`, the activation falls from -1.76% to -7.97%.

Compared with `CC1(C)CC(=O)C=C(N2CCOCC2)C1`, `Cc1noc(C)c1S(=O)(=O)Nc1cc(C(F)(F)F)ccc1N1CCOCC1` is lower in activation: -5.82% for the first, -7.12% for the second.

First: Cc1ccc(Sc2cc(C)c(C)cc2N)c(C)c1
Second: Cc1ccc(OC(=O)c2cccc([N+](=O)[O-])c2)c(Br)c1
The activation of the first is lower: -6.96% for the first, 1.69% for the second.

First: O=C1NCCN1CCNS(=O)(=O)c1cc(Cl)sc1Cl
Second: CS(=O)(=O)c1csc(C(=O)NCc2cccnc2)c1Cl
The activation of the first is higher: -5.62% for the first, -6.55% for the second.

First: O=S(=O)(Oc1ccc(C2SCCS2)cc1)c1ccc(Br)cc1
Second: NNC(=O)c1csc(COc2ccc(C3SCCS3)cc2)n1
The activation of the first is higher: -1.98% for the first, -7.31% for the second.

Going from `CNC(=S)Nc1cscc1S(=O)(=O)c1ccc(Cl)cc1` to `Cc1ccc(N(C)NC(=O)Nc2ccc(Cl)cc2)nn1`, the activation rises from -6.95% to -6.34%.

Going from `CCOC(=O)NC(=S)NC12CC3CC(CC(C3)C1)C2` to `CC(=O)c1ccc(NC(=O)OC2CCSC2)cc1` (centres undefined), the activation falls from -2.11% to -4.49%.

Compared with `Cc1onc(-c2ccccc2)c1CNS(=O)(=O)c1ccc(-c2ccccn2)s1`, `N#Cc1nc(-c2ccccc2)c(-c2ccccc2)nc1C#N` is higher in activation: -9.42% for the first, 3.73% for the second.

First: COC(=O)c1c(C(=O)OC)c2n(c1C)CCS2
Second: COC(=O)c1cc(OC)c(OC)cc1NS(=O)(=O)c1ccsc1C(=O)OC
The activation of the first is higher: -6.88% for the first, -7.2% for the second.

Compared with `Cc1onc(-c2ccccc2Cl)c1NC(=O)N1c2ccc(F)cc2CCC1C` (centres undefined), `O=C(NC(=O)c1ccno1)Nc1ccccc1Cl` is higher in activation: -4.64% for the first, -3.51% for the second.

First: N#Cc1sccc1Br
Second: N#Cc1ccc(N2CCSCC2)cc1[N+](=O)[O-]
The activation of the first is lower: -7.39% for the first, -4.09% for the second.

First: O=S(=O)(O)Oc1c[nH]c2ccccc12
Second: O=C(O)c1ccccc1N/C=C/[N+](=O)[O-]
The activation of the first is lower: -7.29% for the first, -3.26% for the second.

Compared with `N#CC(C#N)=Cc1cccn1-c1ccc(C(F)(F)F)cc1`, `O=C(Nc1ccc(C(F)(F)F)cn1)c1ccc(Oc2cc(Cl)cc(Cl)c2)o1` is higher in activation: -6.03% for the first, -5.62% for the second.

Going from `CS/C(=N\S(=O)(=O)c1ccccc1)NNc1ccccc1` to `CCOC(=O)CCC(=O)OC(C(=O)c1ccccc1)c1ccccc1` (centres undefined), the activation falls from -3.17% to -6.88%.

Going from `O=c1[nH]c2c(=O)[nH]c(=S)[nH]c2nc1/C=C(\O)c1ccccc1` to `O=C(NC1Cc2ccccc2C1)c1nnc(-c2ccccc2)o1`, the activation rises from -5.76% to -5.35%.

Compared with `CN(C)/C=C/C(=O)c1cc(C(C)(C)C)cc(C(C)(C)C)c1O`, `CN(C)C(=O)Nc1ccc(C(C)(C)C)cc1` is lower in activation: -4.8% for the first, -6.41% for the second.

Going from `N/C(=N\OC(=O)c1ccc(Cl)cc1)c1cccc(CS(=O)(=O)c2ccccn2)c1` to `N/C(=N\OC(=O)c1ccc([N+](=O)[O-])o1)c1ccc(OCc2ccc(Cl)cc2)c(Cl)c1`, the activation rises from -8.52% to -4.76%.

Compared with `COc1cccc(/C=C2\SC(=S)C(N)C2=O)c1OC` (centres undefined), `COc1ccc(C2CC(c3cccs3)=Nc3ccccc3S2)c(Cl)c1OC` (centres undefined) is lower in activation: -1.21% for the first, -10.3% for the second.

Going from `CS(=O)(=O)Nc1ccc(/C(N)=N/OC(=O)c2cccs2)cc1` to `c1csc(-c2ccc(-c3ccon3)s2)c1`, the activation rises from -5.51% to -4.74%.

First: CCc1ccnc(NS(=O)(=O)c2ccc3c(c2)OCCO3)c1
Second: O=C(Nc1ccc2c(c1)OCCO2)c1cnccn1
The activation of the first is lower: -1.48% for the first, 6.11% for the second.

Going from `COc1cc(C=C(C#N)C#N)cc(OC(C)=O)c1OC(C)=O` to `COc1ccc(C(=O)NNC(=O)c2c(OC)cc(C(F)(F)F)cc2C(F)(F)F)cc1`, the activation rises from -8.12% to -1.51%.

Compared with `CNC(=S)NNC(=O)CSc1cccs1`, `CCN=C(NCC)Nc1ccc(Cl)cc1` is lower in activation: -6.57% for the first, -7.95% for the second.

First: Cc1cc(C2=CSC3=NCCN23)ccc1Cl
Second: O=c1c(-c2nc(-c3ccc(C(F)(F)F)cc3)no2)cnc2n1CCS2
The activation of the first is lower: -7.84% for the first, -4.47% for the second.

First: CN(C)CCC(O)c1ccc2c(c1)OCCCCO2 (centres undefined)
Second: CCCN(CCC)S(=O)(=O)c1ccc(C(=O)N2CC3CCC(CC3)C2)cc1
The activation of the first is lower: -8.25% for the first, -5.35% for the second.

Compared with `Cc1noc(C)c1C(=O)Oc1cccc2cccnc12`, `COc1ccc2c(c1)CCCC2=Nc1ccccc1C(F)(F)F` is lower in activation: 3.32% for the first, -6.48% for the second.

First: NS(=O)(=O)c1cc(C(F)(F)F)cc(C(F)(F)F)c1
Second: O=C(Nc1ccc(OC(F)F)cc1)Nc1coc(-c2ccccc2)c1
The activation of the first is higher: -4.46% for the first, -4.63% for the second.

Compared with `O=C(Nc1ccccc1N1CCOCC1)NC1CCN(C(=O)OCc2ccccc2)CC1`, `Cc1nn2c(=O)c3c4c(sc3nc2[nH]c1=O)CCCC4` is higher in activation: -4.03% for the first, 0.66% for the second.
